Compound activity as filed in PubChem BioAssay.
The entries come from a sample that favours hits as a whole.
GBA enhancer: enhancers of human beta-glucosidase activity in Gaucher fibroblasts. L444P Gaucher fibroblasts, 4-MU-glucoside fluorescence, 3 days. P04062. 30,000 compounds, 0.44% hits. AID 784. activation, % at 10 µM; in the data active = activation above about 65%;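 also: 0% = vehicle wells and 100% = positive control wells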
Target sequence (P04062 whole entry L483P): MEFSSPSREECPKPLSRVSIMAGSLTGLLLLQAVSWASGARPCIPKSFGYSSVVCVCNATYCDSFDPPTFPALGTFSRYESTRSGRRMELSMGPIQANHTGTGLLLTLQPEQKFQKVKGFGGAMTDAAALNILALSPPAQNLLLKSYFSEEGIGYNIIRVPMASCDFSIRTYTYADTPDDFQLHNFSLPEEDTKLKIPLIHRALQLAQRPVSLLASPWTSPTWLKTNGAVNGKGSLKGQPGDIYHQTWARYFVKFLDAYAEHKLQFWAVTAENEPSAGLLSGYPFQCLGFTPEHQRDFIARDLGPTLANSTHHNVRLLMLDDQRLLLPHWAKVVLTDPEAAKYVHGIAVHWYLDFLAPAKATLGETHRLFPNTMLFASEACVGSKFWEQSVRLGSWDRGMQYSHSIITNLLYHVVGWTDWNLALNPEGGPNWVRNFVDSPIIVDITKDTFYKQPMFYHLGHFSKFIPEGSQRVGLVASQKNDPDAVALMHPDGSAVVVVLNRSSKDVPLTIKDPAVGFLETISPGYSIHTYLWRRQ
* = called active by the depositor.

SMILES	GBA enhancer
C=CCN1C(=O)C(O)(CC(=O)c2c(C)n[nH]c2C)c2cc(Br)ccc21 (stereo unspecified)	-13
CCCc1cc(=O)[nH]c(SCC(=O)CSc2nc(CCC)cc(=O)[nH]2)n1	63
CC1=C(C(=O)Nc2cccnc2)C(c2ccccn2)n2nnnc2N1 (stereo unspecified)	27
O=C(CN1C(=O)C2(OCCCO2)c2ccccc21)NCc1ccccc1	-4
COC(=O)CC1Sc2ccccc2NC1=O (stereo unspecified)	-22
CCOCCCn1c(=N)c(C(=O)NCCN2CCOCC2)cc2c(=O)n3cccc(C)c3nc21	75*
Cc1ccc(S(=O)(=O)NCC(=O)N(CC(=O)NCc2ccccc2)CC2CCCO2)cc1 (stereo unspecified)	5
CCOC(=O)c1c(C)n(C)c2cc(Br)c(C(=O)OC)cc12	-11
Cc1c(Cl)cccc1N(CC(=O)O)S(C)(=O)=O	88*
Cc1cccc(NC(=O)CSc2ncnc3c2oc2ccccc23)c1	-10
COCCc1nnc(NC(=O)Cc2ccccc2)s1	-5
O=C(C1CCCN(S(=O)(=O)c2ccc(F)cc2)C1)N1CCCC1 (stereo unspecified)	-15
CC1CN(S(=O)(=O)c2ccc(NC(=O)CCN3C(=O)c4ccccc4C3=O)cc2)CC(C)O1 (stereo unspecified)	-39
CCCC(=O)c1ccc(N2CCN(C(=O)OCC)CC2)c(F)c1	-10
O=C(CCCN1Cc2ccccc2C1)c1ccc(F)cc1	19
CCOc1ccc(-c2noc(-c3ccncc3)n2)cc1OCC	228*
COc1ccc(-c2cc(C(F)(F)F)nc(NCc3ccco3)n2)cc1OC	-36
COc1ccccc1C(c1nnnn1C(C)(C)C)N1CCN(Cc2ccncc2)CC1 (stereo unspecified)	0
O=c1c2c(n3nnnc3n1Cc1ccccc1)-c1ccccc1CC21CCCC1	-33
CCC(C)Oc1cccc(C(=O)Nc2ccccc2N2CCOCC2)c1 (stereo unspecified)	-2
COc1ccc(C(=O)n2nc(-c3ccccc3)nc2N)cc1OC	71*
COc1cccc(NC(=O)C2C3C=CC4(O3)C2C(=O)N(C2CC2)C4C(=O)NC2CCCCC2C)c1 (stereo unspecified)	-10
CC1Cc2cc(/C(O)=C3/C(=O)C(=O)N(CCCN(C)C)C3c3ccncc3)ccc2O1 (stereo unspecified)	3
c1ccc(SCc2nc(-c3ccccn3)no2)cc1	-28
CC(=O)c1ccc(OC(=O)C2CC(=O)N(c3cccc(C)c3)C2)cc1 (stereo unspecified)	2
SMILES	GBA enhancer
COc1ccccc1/C=C/CN1CC(C)OC(C)C1 (stereo unspecified)	-2
Cc1ccc2c(c1)[C@H]1OCC[C@H]1[C@@H](c1ccncc1)N2	72*
Cn1c(Cc2ccccc2)nnc1SCC(=O)Nc1ccccc1N1CCOCC1	96*
O=C(CN1C(=O)c2ccccc2S1(=O)=O)N1CCN(c2ccccc2F)CC1	-14
Cc1ccc(C)n1-c1ccc(N2CCOCC2)cc1	-3
O=C1CSC(c2cn(-c3ccccc3)nc2-c2ccc3c(c2)OCCO3)N1CCN1CCOCC1 (stereo unspecified)	16
O=S(=O)(NCc1csc(-c2cccnc2)n1)c1ccc2c(c1)OCCO2	109*
O=S(=O)(NC1c2cccc3cccc(c23)C1N1CCN(CCO)CC1)c1ccccc1 (stereo unspecified)	-22
CCCCN1C(=O)C2C(C(=O)Nc3cccc(OC)c3)C3C=CC2(O3)C1C(=O)NC1CCCCC1C (stereo unspecified)	-3
O=C(O)CC(NC(=O)OCc1ccccc1)c1ccccc1 (stereo unspecified)	-11
CCN(CC)S(=O)(=O)c1ccc(C(=O)Nc2c3c(nn2C(C)(C)C)CS(=O)(=O)C3)cc1	-64
Cn1[nH]c(=O)c2ccccc2c1=O	-13
O=C(Cn1nnc(-c2ccccc2NC(=O)c2ccco2)n1)Nc1ccccc1	23
COc1cccc(CNCCSc2nnnn2C)c1	-6
CCOC(=O)c1cn(CC)c2ccc(S(=O)(=O)N3CCC(C)CC3)cc2c1=O	-7
CCOc1ccccc1NC(=O)Cn1c(C)cc(COC)c(C#N)c1=O	4
Cc1ccc2c3c(c(SCC(=O)Nc4nonc4C)nc2c1)CCCC3	14
c1ccc(-n2cnnc2SCc2nc3ccccc3s2)cc1	-19
CC(C)c1nc(SCc2c(F)cccc2Cl)c2c(=O)n(C)c(=O)n(C)c2n1	-16
CC(=O)c1ccc2c(c1)Nc1ccccc1S2	71*
Cc1nc(SCC(=O)Nc2ccc3c(c2)OCCO3)c2oc3ccccc3c2n1	149*
CCOC(=O)N1CCN(C(=O)c2ccc(Cn3c(=S)[nH]c4cc5c(cc4c3=O)OCO5)cc2)CC1	-14
O=C(CNC(=O)c1cccs1)NCCN1CCN(Cc2ccccc2)CC1	-6
O=S(=O)(NC1c2cccc3cccc(c23)C1N1CCNCC1)c1ccccc1 (stereo unspecified)	74*
COc1ccccc1C(=O)N(Cc1cccs1)C1CCS(=O)(=O)C1 (stereo unspecified)	-21
SMILES	GBA enhancer
COc1cccc(-n2nnc3c(=O)n(Cc4ccccc4Cl)cnc32)c1	25
CCCCn1c(C(C)NC(=O)COC)nc2ccccc21 (stereo unspecified)	-10
Cc1cc(NC(=O)C2CCN(S(=O)(=O)c3cnc[nH]3)CC2)ccc1Br	11
COc1cc2nc(C3CCC3)n(NC(=O)C3CCCC(OC)C3)c(=O)c2cc1OC (stereo unspecified)	-1
COc1ccccc1-n1cnc(N)c1C(=O)c1ccccc1	-62
CCC(=O)N1CCc2cc(S(=O)(=O)NCCC(=O)Nc3ccccc3C)ccc21	-10
N#Cc1ccc(CSc2nnc(-c3cnccn3)o2)cc1	-20
CCCCOC(=O)n1c(SCC(=O)N(CC)CC)nc2ccccc21	-9
CCOc1ccccc1-n1c(SCC(=O)N2CCOCC2)nnc1-c1ccccn1	-4
Brc1c(NC2=NCCN2)ccc2nccnc12	6
COCCCN1C(=O)C(=O)/C(=C(/O)c2ccc(C)cc2)C1c1ccccc1 (stereo unspecified)	-9
O=C(NCCCn1ccnc1)Nc1ccc(Cl)c(Cl)c1	-3
CC1(C)CC(=O)C2=C(C1)OC(N)=C(C#N)C21CCN(Cc2ccccc2)CC1	-1
CCn1cc(C(=O)NCc2ccco2)c(=O)c2cc(S(=O)(=O)N3CC(C)CC(C)C3)ccc21 (stereo unspecified)	-17
CCN1CCN(C(c2ccc(OC)c(OC)c2)c2nnnn2C(C)(C)C)CC1 (stereo unspecified)	140*
O=C(CCS(=O)(=O)c1cccc2nonc12)N1CCN(c2ccc(F)cc2)CC1	20
COc1cccc(-c2cc(C(F)(F)F)nc(NCc3ccco3)n2)c1	106*
Cc1cc(-c2nnc(SCC(=O)NC3CCCC3)o2)no1	-14
COc1ccccc1CNC(=O)C1CCN(S(=O)(=O)N2CC(C)CC(C)C2)CC1 (stereo unspecified)	2
CCOC(=O)N1CCC2(CC1)C(C#N)=C(N)Oc1c2c(C)nn1-c1cccc(Cl)c1	74*
CCNC(=O)c1cc2c(=O)n3cccc(C)c3nc2n1C	-18
COCc1cc(C)nc(N2CCN(c3ccccc3)CC2)c1C#N	0
O=C(Nc1ccc(N2CCN(C(=O)c3ccco3)CC2)cc1)c1ccccc1F	-16
O=C(CCN1CCN(c2ccc(Cl)cc2)CC1)Nc1ccccc1F	7
O=C1Nc2ccccc2C(O)(C(=O)NC2CC2)N1c1ccc(Cl)c(Cl)c1 (stereo unspecified)	81*
COc1ccc(-c2coc3c(CN4CCCCC4)c(O)c(CN4CCCCC4)c(O)c3c2=O)cc1	-10
COC(=O)CN1C(=O)C2(OCCCO2)c2cc(Br)ccc21	139*
CCN1C(=O)c2cccc3c(S(=O)(=O)Nc4ccccc4OC)ccc1c23	-20
O=C1[C@H]2[C@@H](C(=O)N1c1cc(Cl)cc(Cl)c1)[C@]1(C(=O)Nc3ccccc31)N1CCC[C@@H]21	-6
